Test results published in PubChem BioAssay (NCI).
About 83,000 compounds went through this panel and 20% of them were active in at least one assay; those are over-represented in the sample as a whole.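 Method: cells in 96-well plates; compound added at one concentration; 48 h incubation; percent growth measured; values under 10 scored active.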 Unmarked numbers belong to inactive results. Activity calls are given as the source filed them.

What was measured:
Test in all cases: NCI-60 one-dose screen, 48 h (100 = growth as untreated, 0 = no growth, -100 = all killed)
Conditions in all cases: 10 µM unless noted
SK-MEL-2 melanoma = test system: SK-MEL-2 melanoma
EKVX NSCLC = test system: EKVX NSCLC
SN12C renal = test system: SN12C renal
UO-31 renal = test system: UO-31 renal
TK-10 renal = test system: TK-10 renal
ACHN renal = test system: ACHN renal
CAKI-1 renal = test system: CAKI-1 renal
A498 renal = test system: A498 renal
CCRF-CEM leukemia = test system: CCRF-CEM leukemia
MOLT-4 leukemia = test system: MOLT-4 leukemia
SR leukemia = test system: SR leukemia
RPMI-8226 leukemia = test system: RPMI-8226 leukemia
OVCAR-8 ovarian = test system: OVCAR-8 ovarian
OVCAR-5 ovarian = test system: OVCAR-5 ovarian
OVCAR-4 ovarian = test system: OVCAR-4 ovarian
SK-OV-3 ovarian = test system: SK-OV-3 ovarian
IGROV1 ovarian = test system: IGROV1 ovarian
OVCAR-3 ovarian = test system: OVCAR-3 ovarian
HS 578T breast = test system: HS 578T breast
NCI/ADR-RES ovarian = test system: NCI/ADR-RES ovarian

Compound | growth (SK-MEL-2 melanoma) | growth (EKVX NSCLC) | growth (SN12C renal) | growth (UO-31 renal) | growth (TK-10 renal) | growth (ACHN renal) | growth (CAKI-1 renal) | growth (A498 renal) | growth (CCRF-CEM leukemia) | growth (MOLT-4 leukemia) | growth (SR leukemia) | growth (RPMI-8226 leukemia) | growth (OVCAR-8 ovarian) | growth (OVCAR-5 ovarian) | growth (OVCAR-4 ovarian) | growth (SK-OV-3 ovarian) | growth (IGROV1 ovarian) | growth (OVCAR-3 ovarian) | growth (HS 578T breast) | growth (NCI/ADR-RES ovarian)
Cc1[nH]c(C(=O)Nc2ccccc2OCc2cccc(C(=O)NC3CCCNC3)c2)c(Cl)c1Cl (stereo not given) | 102% | -80.4% (active) | -72.9% (active) | -13% (active) | -75% (active) | -86.8% (active) | -91.3% (active) | 66.2% | 2.33% (active) | -25.3% (active) | -30.5% (active) | -19.1% (active) | -44.3% (active) | -87.8% (active) | -73.4% (active) | 108% | -71.3% (active) | -85.7% (active) | 93% | -2.67% (active)
O=C(CSc1nc2ccccc2c(=O)n1-c1ccc(Cl)c(Cl)c1)Nc1ccc(S(=O)(=O)Nc2ccc(Cl)nn2)cc1 | 103% | 94.5% | 96.4% | 79.8% | 118% | 95.3% | 82.1% | 103% | 97% | 97.2% | 108% | 106% | 94% | 91.1% | 97.7% | 88.8% | 95.8% | 106% | 91.2% | 99.8%
O=C(CSc1nnc(-c2cccs2)n1-c1ccccc1)Nc1ccccc1 | 108% | 76.7% | 83.5% | 64.4% | 105% | 59.6% | 63.6% | 84.9% | 93.7% | 93.6% | 61.3% | 99.7% | 53.5% | 96.7% | 56.3% | 80.1% | 89.9% | 84.2% | 33.2% | 61.9%
N#C/C(=N\Nc1ccc(F)cc1)C(=O)Nc1cc(-c2ccccc2)nn1-c1ccccc1 | 4.66% (active) | 5.52% (active) | 1.17% (active) | 3.54% (active) | 26.6% | 1.44% (active) | 2.61% (active) | -4.27% (active) | 15.7% | 21.9% | 24.1% | 11.9% | 11% | 19.8% | 1.96% (active) | -14.8% (active) | 24.7% | 11.2% | 25.9% | 3.07% (active)
Cn1c(SCC(=O)c2ccc(Br)cc2)nc2ccccc2c1=O | 102% | 82.2% | 96.6% | 75.9% | 117% | 96.1% | 85.4% | 92.7% | 91.9% | 99% | 89.6% | 77.7% | 96.8% | 106% | 81.8% | 98.9% | 90.5% | 102% | 102% | 96.5%
Cn1cc(-c2cc3ncnc(Nc4ccc(NC(=O)Nc5cc(C(C)(C)C)on5)cc4)c3s2)cn1 | -9.06% (active) | 48.2% | 18.8% | 41.7% | 62.5% | 27.1% | 14.5% | 16.4% | 22.2% | 14.3% | 22.3% | 5.73% (active) | 44.2% | 30.4% | 41% | 20.4% | 19.8% | 54.9% | 14.9% | 61.6%
CC1=C(C)C(=O)C(Nc2cccc(C)c2)=C(Br)C1=O | 117% | 68.7% | 96.9% | 80.2% | 152% | 95.7% | 99.3% | 95.5% | 16.5% | -29.9% (active) | 69.3% | 35.8% | 95.7% | 128% | 69.3% | 85.7% | 84.5% | 110% | 96.1% | 98.1%
C/C(=C(\c1ccc(O)cc1)c1ccc(OCCN2CCCCCC2)cc1)c1ccc(Cl)cc1 | -92.3% (active) | -81.2% (active) | -84.7% (active) | -93.3% (active) | -95.2% (active) | -88.2% (active) | -97.3% (active) | -91% (active) | 3.56% (active) | -21.6% (active) | -24.9% (active) | -2.67% (active) | -73.5% (active) | -56.3% (active) | -59.8% (active) | -85.5% (active) | -65.1% (active) | -73.3% (active) | -46.2% (active) | -72.7% (active)
N/C(=N\C(N)=N\c1nc2ccccc2s1)c1ccc(Cl)cc1 | 96.8% | 59.8% | 61.1% | 73.1% | 132% | 62.1% | 65.1% | 74.7% | 57.9% | 74% | -8.26% (active) | 57% | 79.5% | 94.5% | 101% | 110% | 92% | 98.4% | 105% | 80.3%
Cc1ccc2c(n1)C(=O)C(Cl)=C(Nc1ccc(C(=O)OC(C)(C)C)cc1)C2=O | 116% [9.25 µM] | 76.5% [9.25 µM] | 88% [9.25 µM] | 46.4% [9.25 µM] | 83.9% [9.25 µM] | -21.5% [9.25 µM] (active) | -34.8% [9.25 µM] (active) | 110% [9.25 µM] | -23.2% [9.25 µM] (active) | -6.96% [9.25 µM] (active) | -11.5% [9.25 µM] (active) | -0.459% [9.25 µM] (active) | 80.3% [9.25 µM] | 127% [9.25 µM] | 42.7% [9.25 µM] | 101% [9.25 µM] | 84.8% [9.25 µM] | 1.44% [9.25 µM] (active) | 101% [9.25 µM] | 84.9% [9.25 µM]
COc1ccc(NC2=C(Br)C(=O)C(C)=C(C)C2=O)cc1OC | 106% | 80.8% | 100% | 83.5% | 165% | 99.7% | 99.1% | 95% | -27.9% (active) | -41.6% (active) | 71.2% | 70.8% | 96% | 121% | 14.1% | 83.8% | 86% | 107% | 97.6% | 97.3%
C#C[C@]1(O)CC[C@H]2[C@@H]3CC=C4c5sc(Nc6cccc(F)c6)nc5CC[C@]4(C)[C@H]3CC[C@@]21C | 27.8% | 25% | 45.6% | 17.1% | 65.1% | 35% | 7.13% (active) | 31.7% | 8.66% (active) | 5.5% (active) | 1.48% (active) | -31.8% (active) | 43.8% | 57.5% | 44.5% | -10.6% (active) | 49.8% | 27.4% | -7.5% (active) | 37.9%
Cn1cc(-c2nc(N)nnc2-c2c[nH]c3ccc(Br)cc23)c2cc(F)ccc21 | 113% | 78.5% | 102% | 58.8% | 131% | 78.5% | 67.8% | 98.9% | 83.2% | 69.4% | 50% | 80.2% | 96.8% | 110% | 94.5% | 118% | 73% | 99.6% | 96.4% | 89.8%
CN1CCN(c2ccc(Nc3nc(NCCCNS(=O)(=O)c4ccccc4)c4sccc4n3)cc2)CC1 | 106% | 97.6% | 72.7% | 69.2% | 145% | 20.2% | 30.8% | 131% | 37.9% | 26% | 2.4% (active) | 14.6% | 65.8% | 78.3% | 56.5% | 122% | 79.7% | 74.3% | 80.3% | 86.4%
COc1ccc(C2CC(c3cccc(OCCCCOc4cccc(C5=NN(C(C)=O)C(c6ccc(OC)cc6)C5)c4)c3)=NN2C(C)=O)cc1 (stereo not given) | 59.7% | 46.3% | 79.9% | 54.7% | 78.9% | 67.2% | 54.1% | 75.8% | 63.8% | 57.4% | 39.3% | 33.8% | 68.2% | 96.2% | 20% | 83.5% | 83.8% | 68.2% | 89.3% | 75.7%
